Experimental data: ChEMBL document CHEMBL1961873, “Compounds: GSK PKIS; Assays: Nanosyn kinase panel” (2012)

Molecular target: Tyrosine-protein kinase Fgr (Homo sapiens) (UniProt P09769);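 further: value reported as mean kinase inhibition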
Settings: at 1 µM

Sequence of Tyrosine-protein kinase Fgr (Homo sapiens) (P09769 2-529 limits assumed): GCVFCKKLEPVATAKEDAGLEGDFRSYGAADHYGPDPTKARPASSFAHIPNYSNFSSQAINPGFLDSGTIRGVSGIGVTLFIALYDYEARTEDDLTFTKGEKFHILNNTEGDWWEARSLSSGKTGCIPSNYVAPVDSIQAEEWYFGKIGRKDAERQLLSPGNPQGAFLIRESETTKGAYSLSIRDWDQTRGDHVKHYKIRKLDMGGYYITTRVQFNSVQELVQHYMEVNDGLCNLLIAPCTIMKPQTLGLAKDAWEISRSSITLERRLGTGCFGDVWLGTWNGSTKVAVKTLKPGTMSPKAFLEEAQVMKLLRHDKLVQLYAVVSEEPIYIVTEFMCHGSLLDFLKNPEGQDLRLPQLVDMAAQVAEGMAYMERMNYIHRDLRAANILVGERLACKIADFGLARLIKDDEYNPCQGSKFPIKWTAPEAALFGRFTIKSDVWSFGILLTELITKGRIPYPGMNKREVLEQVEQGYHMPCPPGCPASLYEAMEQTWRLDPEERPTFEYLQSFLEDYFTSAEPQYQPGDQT

Row | SMILES | inhibition [%]
1 | Nc1nccc(-c2c(-c3ccc(F)cc3)ncn2CCCN2CCOCC2)n1 | 3.22
2 | NS(=O)(=O)c1ccc(Nc2cc(-c3cccc(O)c3)n[nH]2)cc1 | 6.79
3 | C[C@@H](Oc1cc(-n2cnc3ccc(OC[C@@H](O)CO)cc32)sc1C(N)=O)c1ccccc1Cl | 4.04
4 | CN1CCN(C(=O)c2ccc(NC(=O)Nc3ccc(N(C)c4ccnc(Nc5ccc(CS(C)(=O)=O)cc5)n4)cc3)cc2)CC1 | 26.3
5 | Nc1nccc(-c2c(-c3ccc(F)cc3)nn3cc(C(F)(F)F)ccc23)n1 | 4.08
6 | COc1cccc(-n2nc(C)c3c(N/N=C(\C)c4ccncc4)ncnc32)c1 | 4.36
7 | CN(C)c1cc2c(Nc3ccc4c(cnn4Cc4ccccc4)c3)ncnc2cn1 | 33.2
8 | CC(C)c1ccc2c(c1)NC(=O)/C2=N/Nc1ccc(S(N)(=O)=O)cc1 | 15.5
9 | COc1cc(Nc2nccc(-c3cnn4ncccc34)n2)cc(OC)c1 | 36.9
10 | NS(=O)(=O)c1cccc(-c2cc3ccncc3cc2OCc2ccccc2)c1 | 7.39
11 | CCS(=O)(=O)c1ccc(OC)c(Nc2nccc(N(C)c3ccc4c(C)n[nH]c4c3)n2)c1 | 61.6
12 | NS(=O)(=O)c1ccc(N/N=C2\C(=O)Nc3ccc(Cl)cc32)cc1 | 7.63
13 | OCc1ccc(-c2nc(-c3ccccn3)c(-c3ccc4c(c3)OCO4)[nH]2)cc1 | 8.26
14 | NC(=O)c1cccc(Nc2nccc(Nc3cccc(F)c3)n2)c1 | 30
15 | ON=C1CCc2cc(-c3nc(C4CCNCC4)[nH]c3-c3ccncc3)ccc21 | 2.99
16 | CN(C)C(=O)O[C@H]1CN[C@H](C#Cc2cc3ncnc(Nc4ccc(OCc5cccc(F)c5)c(Cl)c4)c3s2)C1 | 4.75
17 | Cc1cc(Cl)cc2c1NC(=O)C2=NNc1ccc(S(N)(=O)=O)cc1 | 2.96

Row | SMILES | inhibition [%]
18 | COc1ccc(-c2nn3ncccc3c2-c2ccnc(Nc3cccc(C(F)(F)F)c3)n2)cc1 | 42.1
19 | O=C(Nc1ccc(Oc2ccc3[nH]c(NC(=O)c4ccco4)nc3c2)cc1)Nc1cc(C(F)(F)F)ccc1F | 9.51
20 | NS(=O)(=O)c1cccc(Nc2cc(-c3ccc(F)cc3)n[nH]2)c1 | 14.4
21 | CS(=O)(=O)Nc1cccc(-c2ccc3c(NC(=O)C4CC4)n[nH]c3c2)c1 | 4.5
22 | Cc1ccc2c(c1)/C(=N/Nc1ccc(S(N)(=O)=O)cc1)C(=O)N2 | 9.99
23 | COc1cc2ncn(-c3cc(OCc4ccccc4S(C)(=O)=O)c(C#N)s3)c2cc1OC | 59.6
24 | Nc1ccc(C#Cc2cncnc2Nc2ccc(OCc3cccc(F)c3)c(Cl)c2)cc1 | 4.78
25 | Cc1nc(-c2ccccc2)n2nc(NCCCN3CCOCC3)ncc12 | 4.11
26 | CCOc1nccc2c1nc(-c1nonc1N)n2CC | 5.06
27 | COc1cc(/C=N/Nc2ncnc3c2cnn3C(C)C)ccc1O | 40.4
28 | NS(=O)(=O)c1ccc(-c2cc3ccncc3cc2OCc2ccccc2)cc1 | 4.64
29 | CN(C)CCCn1c(-c2nonc2N)nc2cnccc21 | 2.22
30 | Cc1ccc(O)cc1Nc1ccnc2ccc(S(C)(=O)=O)cc12 | 81.8
31 | Cc1ccc2c(-c3ccnc(Nc4ccc5c(c4)OCCO5)n3)c(-c3ccc(C(F)(F)F)cc3)nn2n1 | 18.4
32 | CCn1c(-c2nonc2N)nc2c(C#CC(C)(C)O)nc(OCCNC)cc21 | 3.62
33 | Cc1ccc(NC(=O)CC2CC2)cc1-c1ccc(C(=O)NCC2CC2)cc1 | 6.65
34 | Oc1cccc(-c2nc(-c3ccccc3)[nH]c2-c2ccncc2)c1 | 19.5

Molecular target: Vascular endothelial growth factor receptor 1 (Homo sapiens) (UniProt P17948);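 further: values are mean percent inhibition of FLT1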
Sequence (P17948 whole entry): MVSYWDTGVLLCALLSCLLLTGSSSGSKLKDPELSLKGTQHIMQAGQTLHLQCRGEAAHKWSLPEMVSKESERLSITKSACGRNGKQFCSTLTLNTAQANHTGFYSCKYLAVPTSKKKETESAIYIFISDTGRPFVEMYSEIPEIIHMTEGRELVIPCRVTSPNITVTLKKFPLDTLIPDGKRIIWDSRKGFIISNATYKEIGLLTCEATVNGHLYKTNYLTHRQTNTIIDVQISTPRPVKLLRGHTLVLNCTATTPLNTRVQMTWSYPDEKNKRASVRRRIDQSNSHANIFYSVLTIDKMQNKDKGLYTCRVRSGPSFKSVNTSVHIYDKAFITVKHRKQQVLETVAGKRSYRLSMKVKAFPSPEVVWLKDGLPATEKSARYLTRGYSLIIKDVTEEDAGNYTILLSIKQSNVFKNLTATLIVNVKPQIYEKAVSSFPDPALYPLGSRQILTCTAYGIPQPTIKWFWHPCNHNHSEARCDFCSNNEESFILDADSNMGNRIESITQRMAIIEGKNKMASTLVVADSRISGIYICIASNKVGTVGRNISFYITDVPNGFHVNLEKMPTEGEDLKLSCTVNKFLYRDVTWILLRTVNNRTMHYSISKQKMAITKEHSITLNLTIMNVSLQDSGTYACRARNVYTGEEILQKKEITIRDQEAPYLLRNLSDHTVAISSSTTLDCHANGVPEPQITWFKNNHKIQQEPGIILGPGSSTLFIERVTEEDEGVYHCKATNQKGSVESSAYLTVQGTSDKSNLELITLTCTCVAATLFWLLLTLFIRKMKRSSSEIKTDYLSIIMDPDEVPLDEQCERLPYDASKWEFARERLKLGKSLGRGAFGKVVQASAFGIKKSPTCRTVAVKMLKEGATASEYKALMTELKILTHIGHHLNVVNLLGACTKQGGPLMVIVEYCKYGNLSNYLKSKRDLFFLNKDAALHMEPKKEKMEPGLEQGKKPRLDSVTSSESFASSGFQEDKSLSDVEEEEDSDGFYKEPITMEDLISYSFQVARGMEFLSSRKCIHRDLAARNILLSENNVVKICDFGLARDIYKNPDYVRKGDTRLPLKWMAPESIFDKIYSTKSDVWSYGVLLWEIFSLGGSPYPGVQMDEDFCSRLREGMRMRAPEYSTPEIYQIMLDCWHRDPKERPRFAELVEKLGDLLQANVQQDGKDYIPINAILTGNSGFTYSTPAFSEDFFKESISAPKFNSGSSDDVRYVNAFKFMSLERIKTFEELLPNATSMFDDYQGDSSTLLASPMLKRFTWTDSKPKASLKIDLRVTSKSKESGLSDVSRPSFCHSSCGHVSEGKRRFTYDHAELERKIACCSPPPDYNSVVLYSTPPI
Settings: at 0.1 µM

Row | SMILES | inhibition [%]
35 | Nc1nccc(-c2c(-c3ccc(F)cc3)ncn2CCCN2CCOCC2)n1 | 0.15
36 | NS(=O)(=O)c1ccc(Nc2cc(-c3cccc(O)c3)n[nH]2)cc1 | 2.51
37 | C[C@@H](Oc1cc(-n2cnc3ccc(OC[C@@H](O)CO)cc32)sc1C(N)=O)c1ccccc1Cl | -1.57
38 | CN1CCN(C(=O)c2ccc(NC(=O)Nc3ccc(N(C)c4ccnc(Nc5ccc(CS(C)(=O)=O)cc5)n4)cc3)cc2)CC1 | 21.4
39 | Nc1nccc(-c2c(-c3ccc(F)cc3)nn3cc(C(F)(F)F)ccc23)n1 | -2.26
40 | COc1cccc(-n2nc(C)c3c(N/N=C(\C)c4ccncc4)ncnc32)c1 | -0.52
41 | CN(C)c1cc2c(Nc3ccc4c(cnn4Cc4ccccc4)c3)ncnc2cn1 | 1.1
42 | CC(C)c1ccc2c(c1)NC(=O)/C2=N/Nc1ccc(S(N)(=O)=O)cc1 | 1.02
43 | COc1cc(Nc2nccc(-c3cnn4ncccc34)n2)cc(OC)c1 | 10.4
44 | NS(=O)(=O)c1cccc(-c2cc3ccncc3cc2OCc2ccccc2)c1 | 1.89
45 | CCS(=O)(=O)c1ccc(OC)c(Nc2nccc(N(C)c3ccc4c(C)n[nH]c4c3)n2)c1 | 60.8
46 | NS(=O)(=O)c1ccc(N/N=C2\C(=O)Nc3ccc(Cl)cc32)cc1 | 2.91
47 | OCc1ccc(-c2nc(-c3ccccn3)c(-c3ccc4c(c3)OCO4)[nH]2)cc1 | 0.94
48 | NC(=O)c1cccc(Nc2nccc(Nc3cccc(F)c3)n2)c1 | 1.29
49 | ON=C1CCc2cc(-c3nc(C4CCNCC4)[nH]c3-c3ccncc3)ccc21 | 0.48
50 | CN(C)C(=O)O[C@H]1CN[C@H](C#Cc2cc3ncnc(Nc4ccc(OCc5cccc(F)c5)c(Cl)c4)c3s2)C1 | 1.8
51 | Cc1cc(Cl)cc2c1NC(=O)C2=NNc1ccc(S(N)(=O)=O)cc1 | 0.01

Row | SMILES | inhibition [%]
52 | COc1ccc(-c2nn3ncccc3c2-c2ccnc(Nc3cccc(C(F)(F)F)c3)n2)cc1 | 4.29
53 | O=C(Nc1ccc(Oc2ccc3[nH]c(NC(=O)c4ccco4)nc3c2)cc1)Nc1cc(C(F)(F)F)ccc1F | 23.6
54 | NS(=O)(=O)c1cccc(Nc2cc(-c3ccc(F)cc3)n[nH]2)c1 | 2.62
55 | CS(=O)(=O)Nc1cccc(-c2ccc3c(NC(=O)C4CC4)n[nH]c3c2)c1 | -2.92
56 | Cc1ccc2c(c1)/C(=N/Nc1ccc(S(N)(=O)=O)cc1)C(=O)N2 | 0.83
57 | COc1cc2ncn(-c3cc(OCc4ccccc4S(C)(=O)=O)c(C#N)s3)c2cc1OC | 3.31
58 | Nc1ccc(C#Cc2cncnc2Nc2ccc(OCc3cccc(F)c3)c(Cl)c2)cc1 | 0.39
59 | Cc1nc(-c2ccccc2)n2nc(NCCCN3CCOCC3)ncc12 | 2.94
60 | CCOc1nccc2c1nc(-c1nonc1N)n2CC | 2.14
61 | COc1cc(/C=N/Nc2ncnc3c2cnn3C(C)C)ccc1O | -0.74
62 | NS(=O)(=O)c1ccc(-c2cc3ccncc3cc2OCc2ccccc2)cc1 | 0.22
63 | CN(C)CCCn1c(-c2nonc2N)nc2cnccc21 | 1.09
64 | Cc1ccc(O)cc1Nc1ccnc2ccc(S(C)(=O)=O)cc12 | 22.2
65 | Cc1ccc2c(-c3ccnc(Nc4ccc5c(c4)OCCO5)n3)c(-c3ccc(C(F)(F)F)cc3)nn2n1 | -1.27
66 | CCn1c(-c2nonc2N)nc2c(C#CC(C)(C)O)nc(OCCNC)cc21 | 1.71
67 | Cc1ccc(NC(=O)CC2CC2)cc1-c1ccc(C(=O)NCC2CC2)cc1 | -0.36
68 | Oc1cccc(-c2nc(-c3ccccc3)[nH]c2-c2ccncc2)c1 | 10.6
